Reference: the supplement of paper PMC10037445
Over roughly 2,900 compounds, “IRF Lucia reporter activity, fold change vs agonist alone” has its median near 0.9; the highest 2% begin near 2.8. Only a selection was taken, and the highest values are over-represented in it overall.

Assays:
RAW-Dual [1] = test: IRF Lucia reporter activity, fold change vs agonist alone; higher = enhanced IRF activity; details: agonist: MPLA (TLR4) […]
Outline: (§1)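 RAW-Dual macrophages (50,000 cells/well in DMEM, 384-well plates) received 50 nL of library stock by pin tool, then a PRR agonist 1 h later, and were kept at 37 °C, 5% CO2. After 20 hours, supernatant was read for IRF by QuantiLuc luminescence and for NF-κB by QuantiBlue absorbance at 620 nm. Reporter activity is fold change over agonist-alone wells. Cytotoxic wells had IncuCyte confluency below 70% of agonist controls in both mask sets.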

RAW-Dual [2] = test: IRF Lucia reporter activity, fold change vs agonist alone; cytotoxicity flag (confluency mask): not cytotoxic; higher = enhanced IRF activity
Outline: as §1

RAW-Dual [3] = test: IRF Lucia reporter activity, fold change vs agonist alone; cytotoxicity flag (confluency mask): cytotoxic (confluency <70% of control); higher = enhanced IRF activity
Outline: as §1

[4] = library stock concentration (final ~1000-fold dilution): 10 mM, cytotoxicity flag (confluency mask): not cytotoxic
[5] = agonist: 3'3'-cGAMP (STING) 10 ug/mL
[6] = library stock concentration (final ~1000-fold dilution): 10 mM, cytotoxicity flag (confluency mask): cytotoxic (confluency <70% of control)

O=C(CCc1ccc(O)cc1)c1c(O)cccc1OC1OC(CO)C(O)C(O)C1O (stereo not drawn)
IRF Lucia reporter activity (RAW-Dual [1]; [4]): 1.01

O=C(CCc1ccc(O)cc1)c1c(O)cccc1OC1OC(CO)C(O)C(O)C1O (stereo not drawn) (library stock concentration (final ~1000-fold dilution): 10 mM)
IRF Lucia reporter activity (RAW-Dual [2]; [5]): 0.943 | IRF Lucia reporter activity (RAW-Dual [2]; agonist: LPS (TLR4) 0.1 ug/mL): 0.918

CC(c1ccc2nccn2c1)n1nnc2ncc(-c3cnn(C)c3)nc21 (stereo not drawn) (library stock concentration (final ~1000-fold dilution): 10 mM)
IRF Lucia reporter activity (RAW-Dual [2]; [5]): 0.953 | IRF Lucia reporter activity (RAW-Dual [2]; agonist: LPS (TLR4) 0.1 ug/mL): 1.15

CN(C)CCSSCCNC(=O)C1CCN(C(=O)CSc2ccc(Cl)cc2)CC1.O=C(O)C(F)(F)F
IRF Lucia reporter activity (RAW-Dual [1]; [4]): 0.751

CN(C)CCSSCCNC(=O)C1CCN(C(=O)CSc2ccc(Cl)cc2)CC1.O=C(O)C(F)(F)F (library stock concentration (final ~1000-fold dilution): 10 mM)
IRF Lucia reporter activity (RAW-Dual [2]; [5]): 0.396 | IRF Lucia reporter activity (RAW-Dual [2]; agonist: LPS (TLR4) 0.1 ug/mL): 0.778

O=C1OC(COc2ccccc2[N+](=O)[O-])CC1Cc1ccccc1 (stereo not drawn) (library stock concentration (final ~1000-fold dilution): 10 mM)
IRF Lucia reporter activity (RAW-Dual [2]; [5]): 1.23 | IRF Lucia reporter activity (RAW-Dual [2]; agonist: LPS (TLR4) 0.1 ug/mL): 1.23

O=c1cccccc1O (library stock concentration (final ~1000-fold dilution): 10 mM)
IRF Lucia reporter activity (RAW-Dual [2]; [5]): 0.664 | IRF Lucia reporter activity (RAW-Dual [2]; agonist: LPS (TLR4) 0.1 ug/mL): 0.952

O=c1cccccc1O
IRF Lucia reporter activity (RAW-Dual [1]; [4]): 1.24

NC(=O)c1cc(F)cc2c1C(=O)N(C1CCN(C3CCC(F)(F)CC3)CC1)C2 (library stock concentration (final ~1000-fold dilution): 10 mM)
IRF Lucia reporter activity (RAW-Dual [2]; [5]): 0.94 | IRF Lucia reporter activity (RAW-Dual [2]; agonist: LPS (TLR4) 0.1 ug/mL): 0.923

CC1(C)CN(C(=O)c2ccc(-c3cccc4nc(NC(=O)C5CC5)nn34)cc2)C1 (library stock concentration (final ~1000-fold dilution): 10 mM)
IRF Lucia reporter activity (RAW-Dual [2]; [5]): 0.308 | IRF Lucia reporter activity (RAW-Dual [2]; agonist: LPS (TLR4) 0.1 ug/mL): 0.577

O=C(Nc1nc2cccc(-c3ccc(CN4CCS(=O)(=O)CC4)cc3)n2n1)C1CC1 (library stock concentration (final ~1000-fold dilution): 10 mM)
IRF Lucia reporter activity (RAW-Dual [2]; [5]): 1.1 | IRF Lucia reporter activity (RAW-Dual [2]; agonist: LPS (TLR4) 0.1 ug/mL): 3.4

CC1(C)CN(C(=O)c2ccc(-c3cccc4nc(NC(=O)C5CC5)nn34)cc2)C1
IRF Lucia reporter activity (RAW-Dual [1]; [4]): 0.713

CNCCC=C1c2ccccc2CCc2ccccc21.Cl (library stock concentration (final ~1000-fold dilution): 10 mM)
IRF Lucia reporter activity (RAW-Dual [3]; [5]): 0.464 | IRF Lucia reporter activity (RAW-Dual [3]; agonist: LPS (TLR4) 0.1 ug/mL): 1.52

CNCCC=C1c2ccccc2CCc2ccccc21.Cl
IRF Lucia reporter activity (RAW-Dual [1]; [6]): 1.38

CN(C)c1ccc(O)c2c1CC1CC3C(N(C)C)C(O)=C(C(N)=O)C(=O)C3(O)C(O)=C1C2=O.Cl (stereo not drawn) (library stock concentration (final ~1000-fold dilution): 2 mM water)
IRF Lucia reporter activity (RAW-Dual [2]; [5]): 1.09 | IRF Lucia reporter activity (RAW-Dual [2]; agonist: LPS (TLR4) 0.1 ug/mL): 0.851

CN(C)c1ccc(O)c2c1CC1CC3C(N(C)C)C(O)=C(C(N)=O)C(=O)C3(O)C(O)=C1C2=O.Cl (stereo not drawn)
IRF Lucia reporter activity (RAW-Dual [1]; library stock concentration (final ~1000-fold dilution): 2 mM water, cytotoxicity flag (confluency mask): not cytotoxic): 1.28

Cc1sc2c(c1C)C(c1ccc(Cl)cc1)=N[C@@H](CC(=O)NCCCCCCCCNC(=O)COc1cccc3c1C(=O)N(C1CCC(=O)NC1=O)C3=O)c1nnc(C)n1-2 (stereo partly drawn) (library stock concentration (final ~1000-fold dilution): 10 mM)
IRF Lucia reporter activity (RAW-Dual [3]; [5]): 0.189 | IRF Lucia reporter activity (RAW-Dual [3]; agonist: LPS (TLR4) 0.1 ug/mL): 0.244

CC(C)(O)c1ccccc1CCC(SCC1(CC(=O)O)CC1)c1cccc(/C=C/c2ccc3ccc(Cl)cc3n2)c1 (stereo not drawn)
IRF Lucia reporter activity (RAW-Dual [1]; [6]): 0.73

CC(C)(O)c1ccccc1CCC(SCC1(CC(=O)O)CC1)c1cccc(/C=C/c2ccc3ccc(Cl)cc3n2)c1 (stereo not drawn) (library stock concentration (final ~1000-fold dilution): 10 mM)
IRF Lucia reporter activity (RAW-Dual [3]; [5]): 0.492 | IRF Lucia reporter activity (RAW-Dual [3]; agonist: LPS (TLR4) 0.1 ug/mL): 1.52

Cc1cccc(/C=N/Nc2cc(N3CCOCC3)nc(OCCc3ccccn3)n2)c1
IRF Lucia reporter activity (RAW-Dual [1]; [4]): 3.08

CCOC(=O)CCNc1cc(N2CCc3ccccc3CC2)nc(-c2ccccn2)n1.Cl (library stock concentration (final ~1000-fold dilution): 10 mM)
IRF Lucia reporter activity (RAW-Dual [2]; [5]): 1.03 | IRF Lucia reporter activity (RAW-Dual [2]; agonist: LPS (TLR4) 0.1 ug/mL): 1.04

Cc1cccc(/C=N/Nc2cc(N3CCOCC3)nc(OCCc3ccccn3)n2)c1 (library stock concentration (final ~1000-fold dilution): 10 mM)
IRF Lucia reporter activity (RAW-Dual [2]; [5]): 0.326 | IRF Lucia reporter activity (RAW-Dual [2]; agonist: LPS (TLR4) 0.1 ug/mL): 2.84

CCOC(=O)CCNc1cc(N2CCc3ccccc3CC2)nc(-c2ccccn2)n1.Cl
IRF Lucia reporter activity (RAW-Dual [1]; [4]): 1

CCC(NC(=O)C(C)NC)C(=O)N1CC(O)CC1Cc1c(-c2[nH]c3cc(F)ccc3c2CC2CC(O)CN2C(=O)C(CC)NC(=O)C(C)NC)[nH]c2cc(F)ccc12 (stereo not drawn)
IRF Lucia reporter activity (RAW-Dual [1]; [4]): 0.519

CCC(NC(=O)C(C)NC)C(=O)N1CC(O)CC1Cc1c(-c2[nH]c3cc(F)ccc3c2CC2CC(O)CN2C(=O)C(CC)NC(=O)C(C)NC)[nH]c2cc(F)ccc12 (stereo not drawn) (library stock concentration (final ~1000-fold dilution): 10 mM)
IRF Lucia reporter activity (RAW-Dual [2]; [5]): 0.626 | IRF Lucia reporter activity (RAW-Dual [2]; agonist: LPS (TLR4) 0.1 ug/mL): 0.632

Cc1ccc(CN(CC(O)COc2cccc3[nH]ccc23)C(C)(C)C)cc1 (stereo not drawn) (library stock concentration (final ~1000-fold dilution): 10 mM)
IRF Lucia reporter activity (RAW-Dual [3]; [5]): 0.837 | IRF Lucia reporter activity (RAW-Dual [3]; agonist: LPS (TLR4) 0.1 ug/mL): 1.9

Cc1cc(C(C)Nc2ccccc2C(=O)O)c2nc(N3CCOCC3)cc(=O)n2c1 (stereo not drawn)
IRF Lucia reporter activity (RAW-Dual [1]; [4]): 0.843
